Inconclusive results are not listed. The source made the active and inactive calls. Unless noted, calls follow the shape of the dose curve; as a rule, active = well fitted curve in the direction sought with a large enough effect in the repeat runs; inconclusive = weak or mixed curves; inactive = no such curve, though single readings can be large; an effect the other way counts as inactive or inconclusive.
Tests used:
[1] = molecular target: Thyrotropin receptor (Homo sapiens) (UniProt P16473); assay: qHTS assay to identify small molecule agonists of the thyroid stimulating hormone receptor (TSHR) signaling pathway (AID 1224843; calls by dose curve; also: nearly all actives have a fitted effect of over 45% in size; also: potency is read from the fitted curve at half-maximal effect)
Sequence of Thyrotropin receptor (Homo sapiens) (P16473 whole entry, looked up): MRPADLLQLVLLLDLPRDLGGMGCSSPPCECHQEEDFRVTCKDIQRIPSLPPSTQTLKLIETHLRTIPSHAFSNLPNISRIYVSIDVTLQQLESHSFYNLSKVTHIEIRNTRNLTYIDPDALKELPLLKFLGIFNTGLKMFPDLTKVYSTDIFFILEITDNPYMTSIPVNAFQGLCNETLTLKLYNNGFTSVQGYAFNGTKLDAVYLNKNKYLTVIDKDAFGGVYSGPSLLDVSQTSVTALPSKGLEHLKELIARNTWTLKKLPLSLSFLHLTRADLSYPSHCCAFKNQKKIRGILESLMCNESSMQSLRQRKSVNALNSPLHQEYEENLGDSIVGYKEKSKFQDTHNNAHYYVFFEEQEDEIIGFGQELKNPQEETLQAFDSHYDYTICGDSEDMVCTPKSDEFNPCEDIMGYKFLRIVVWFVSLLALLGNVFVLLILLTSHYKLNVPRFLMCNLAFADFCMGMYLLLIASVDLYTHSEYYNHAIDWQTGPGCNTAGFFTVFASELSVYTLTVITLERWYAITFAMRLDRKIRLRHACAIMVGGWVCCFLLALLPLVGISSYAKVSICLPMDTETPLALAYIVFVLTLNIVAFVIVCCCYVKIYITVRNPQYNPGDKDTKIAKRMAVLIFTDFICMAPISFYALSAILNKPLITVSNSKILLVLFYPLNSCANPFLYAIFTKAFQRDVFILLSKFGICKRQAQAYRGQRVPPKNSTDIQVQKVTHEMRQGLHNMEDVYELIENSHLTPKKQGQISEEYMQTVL
Summary of the method: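 Cell line HEK293 with TSHR; density 800/well. Exposure 30 min RT. Readout HTRF cAMP (cAMP-d2/anti-cAMP-cryptate), 1 h RT before reading.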

[2] = qHTS assay to identify small molecule agonists of the hypoxia (HIF-1) signaling pathway - cell viability counter screen (AID 1224844; calls by dose curve; also: nearly all actives have a fitted effect of over 50% in size)
Summary of the method: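 HRE-bla ME-180 cells, 2,000/well in 0.5% dialyzed FBS medium, treated 17 h at 37C with compounds. Viability read in the same wells as the bla reporter, by CellTiter-Glo luminescence after 30 min at room temperature.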

[3] = qHTS assay to identify small molecule agonists of H2AX (AID 1224845; active = well fitted activation curve with a large enough effect in the signal ratio in the repeat runs, not every such curve was filed as active; the % refers to the signal ratio)
Summary of the method: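 Wild-type CHO-K1 cells plated overnight, then exposed 3 hr at 37C to compounds at 15 concentrations (0.76% DMSO). Lysed, then HTRF anti-pH2AX(S139)-cryptate/anti-H2AX-d2 detection after 24 hr at room temperature; emissions 665 and 620 nm.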

[4] = qHTS assay to identify small molecule agonists of the hypoxia (HIF-1) signaling pathway (AID 1224846; active = well fitted activation curve with a large enough effect in the signal ratio in the repeat runs, not every such curve was filed as active; the % refers to the signal ratio)
Summary of the method: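 HRE-bla ME-180 beta-lactamase reporter cells in medium with 0.5% dialyzed FBS, pre-incubated 5 h then exposed to compounds 17 h at 37C, 5% CO2; reporter induction read with CCF4-AM FRET substrate.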

[5] = qHTS assay to identify small molecule agonists of H2AX - cell viability counter screen (AID 1224847; calls by dose curve; also: top concentration of the series differs between compounds; nearly all actives have a fitted effect of over 30% in size)
Summary of the method: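 Quantitative HTS viability measurement: CHO-K1 wild-type cells in serum (10% FBS) medium, short 3 hr drug exposure at 37C with 0.76% DMSO, CellTiter-Glo luminescent detection.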

[6] = qHTS assay to identify small molecule antagonists of the estrogen related receptor (ERR) signaling pathway from Tox21 library (AID 1224848); also: nearly all actives have a fitted effect of over 50% in size
Summary of the method: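 Screening used an ERR reporter line supplied by NTP, exposed for 18 h at 37 C to library compounds delivered in DMSO. Signal was luciferase luminescence developed with ONE-Glo at room temperature for 30 min.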

[7] = qHTS assay to identify small molecule agonists of the estrogen related receptor (ERR) signaling pathway from Tox21 library (AID 1224849; calls by dose curve; also: nearly all actives have a fitted effect of over 15% in size); conditions: ERR reporter cell line, ONE-Glo luciferase, 18 h; at 92.4 µM (top of the series) unless noted
Summary of the method: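 ERR reporter cells (NTP line) pre-incubated 6 hours at 37 C, then exposed to compounds for 18 hours at 37 C. ONE-Glo luciferase luminescence was read after 30 minutes at room temperature.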

[8] = qHTS RealTime-Glo MT Cell Viability Assay in HepG2 cells - 24 hour (AID 1224867); also: nearly all actives have a fitted effect of over 50% in size
Summary of the method: (§1)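 Cells + NanoLuc/prosubstrate dispensed (600 cells/well) → 5 h at 37 C/5% CO2 → compounds in DMSO transferred → 40 h incubation at 37 C, luminescence read at 0, 8, 16, 24, 32, 40 h.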

[9] = qHTS RealTime-Glo MT Cell Viability Assay in HEK293 cells - 32 hour (AID 1224868); also: nearly all actives have a fitted effect of over 50% in size; also: potency is read from the fitted curve at half-maximal effect
Summary of the method: (§2)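 Tox21 10K qHTS, HEK293, 600 cells/well, RealTime-Glo reagent co-dispensed with cells; 5 h preincubation, compound by pintool, 37 C, luminescence at 0–40 h.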

[10] = A CellTox Green Cytotoxicity Assay to monitor cytotoxicity in HEK293 cells - 0 hour (AID 1224869); also: nearly all actives have a fitted effect of over 50% in size
Summary of the method: (§3)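 HEK293 cells, 600/well, were preincubated 5 hours and then exposed to compounds at 37 C for up to 40 hours. A cell-impermeant cyanine dye staining dead-cell DNA was read by fluorescence at 0, 8, 16, 24, 32 and 40 h time points.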

[11] = qHTS RealTime-Glo MT Cell Viability Assay in HepG2 cells - 40 hour (AID 1224870); also: nearly all actives have a fitted effect of over 50% in size
Summary of the method: (§4)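 HepG2 cells mixed with RealTime-Glo MT reagents (NanoLuc plus cell-permeant prosubstrate) were seeded at 600 cells/well, incubated 5 h at 37 C/5% CO2, then pinned with compounds in DMSO; nonlytic luminescence tracked viability during 40 h treatment.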

[12] = A CellTox Green Cytotoxicity Assay to monitor cytotoxicity in HEK293 cells - 40 hour (AID 1224871); also: nearly all actives have a fitted effect of over 45% in size
Summary of the method: as §3

[13] = qHTS RealTime-Glo MT Cell Viability Assay in HEK293 cells - 16 hour (AID 1224872); also: nearly all actives have a fitted effect of over 50% in size; also: potency is read from the fitted curve at half-maximal effect
Summary of the method: as §2

[14] = qHTS RealTime-Glo MT Cell Viability Assay in HepG2 cells - 8 hour (AID 1224873); also: nearly all actives have a fitted effect of over 55% in size
Summary of the method: as §4

[15] = A CellTox Green Cytotoxicity Assay to monitor cytotoxicity in HEK293 cells - 24 hour (AID 1224875); also: nearly all actives have a fitted effect of over 45% in size
Summary of the method: as §3

[16] = qHTS RealTime-Glo MT Cell Viability Assay in HepG2 cells - 32 hour (AID 1224877); also: nearly all actives have a fitted effect of over 55% in size
Summary of the method: as §1

[17] = A CellTox Green Cytotoxicity Assay to monitor cytotoxicity in HepG2 cells - 40 hour (AID 1224879); also: nearly all actives have a fitted effect of over 40% in size
Summary of the method: (§5)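 HepG2 cells, 600/well, preincubated 5 h with CellTox Green dye, then exposed to Tox21 compounds in DMSO at 37 C for up to 40 h. Dead-cell DNA fluorescence read at the indicated time point.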

[18] = qHTS RealTime-Glo MT Cell Viability Assay in HEK293 cells - 40 hour (AID 1224874); conditions: RealTime-Glo luminescence; max response: hits give low values; also: nearly all actives have a fitted effect of over 50% in size; also: potency is read from the fitted curve at half-maximal effect
Summary of the method: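 600 cells/well were plated with the nonlytic NanoLuc/prosubstrate reagent, pre-incubated 5 h, then given 23 nL of compound in DMSO. Incubation at 37 C for 40 h, with luminescence from viable-cell-reduced substrate read repeatedly from 0 h.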

[19] = A CellTox Green Cytotoxicity Assay to monitor cytotoxicity in HepG2 cells - 16 hour (AID 1224876); also: nearly all actives have a fitted effect of over 45% in size
Summary of the method: as §5

[20] = A CellTox Green Cytotoxicity Assay to monitor cytotoxicity in HepG2 cells - 24 hour (AID 1224878); also: nearly all actives have a fitted effect of over 45% in size
Summary of the method: as §5
% is scaled to controls: 0 for no effect and ±100 for the full control effect.

Nc1c(Cl)c(F)nc(OCC(=O)O)c1Cl
inactive: Potency [1] | Potency [2] | outcome [3] | outcome [4] | Potency [5] | Potency [6] | activity change, positive = activation [7] 0.0677% | Potency [8] | Potency [9] | outcome [10] | Potency [11] | Potency [12] | Potency [13] | outcome [14] | Potency [15] | Potency [16] | Potency [17]

CC(C)(C)NC[C@H](O)c1ccc(O)cc1Cl
inactive: Potency [2] | outcome [3] | outcome [4] | Potency [5] | Potency [6] | Potency [8] | Potency [9] | outcome [10] | Potency [11] | Potency [12] | Potency [13] | max response [18] 4.05% | Potency [15] | Potency [19] | Potency [16] | Potency [17]
active: Potency [1] 0.0084 µM

CC[C@@H](CO)NC(=O)[C@@H]1C=C2c3cccc4[nH]cc(c34)C[C@H]2N(C)C1
inactive: Potency [1] | Potency [2] | outcome [3] | outcome [4] | Potency [5] | Potency [6] | Potency [8] | Potency [9] | outcome [10] | Potency [11] | Potency [12] | Potency [13] | outcome [14] | max response [18] 1.11% | Potency [15] | Potency [19] | Potency [20] | Potency [17]

S=C=S
inactive: Potency [1] | Potency [2] | outcome [3] | outcome [4] | Potency [5] | Potency [6] | activity change, positive = activation [7] 2.11% | Potency [8] | Potency [9] | outcome [10] | Potency [11] | Potency [12] | Potency [13] | outcome [14] | Potency [15] | Potency [16] | Potency [20] | Potency [17]

CCC1(c2ccccc2)C(=O)N(COC)C(=O)N(COC)C1=O
inactive: Potency [1] | Potency [2] | outcome [3] | outcome [4] | Potency [5] | Potency [6] | activity change, positive = activation [7] 4.72% [at 42.5 µM] | Potency [8] | Potency [9] | outcome [10] | Potency [11] | Potency [12] | Potency [13] | outcome [14] | Potency [15] | Potency [19] | Potency [16] | Potency [20] | Potency [17]

Clc1nc(Cl)nc(Nc2ccccc2Cl)n1
inactive: Potency [1] | Potency [2] | outcome [3] | outcome [4] | Potency [5] | Potency [6] | activity change, positive = activation [7] 2.23% | Potency [8] | Potency [9] | outcome [10] | Potency [11] | Potency [12] | Potency [13] | max response [18] 11.5% | Potency [15] | Potency [19] | Potency [17]

CC(Cc1ccccc1)NCCn1cnc2c1c(=O)n(C)c(=O)n2C (configuration not stated)
inactive: Potency [1] | Potency [2] | outcome [3] | outcome [4] | Potency [5] | Potency [6] | Potency [8] | outcome [10] | Potency [11] | Potency [12] | outcome [14] | Potency [15] | Potency [19] | Potency [20] | Potency [17]
active: Potency [9] 21.6 µM | Potency [13] 15.3 µM | Potency [18] 24.2 µM

CCOC(=O)CCl
inactive: Potency [1] | Potency [2] | outcome [3] | outcome [4] | Potency [5] | Potency [8] | Potency [9] | outcome [10] | Potency [11] | Potency [12] | outcome [14] | max response [18] 14.4% | Potency [15] | Potency [19] | Potency [16] | Potency [20] | Potency [17]

CN1COCN(Cc2cnc(Cl)s2)/C1=N\[N+](=O)[O-]
inactive: Potency [1] | Potency [2] | outcome [3] | outcome [4] | Potency [5] | Potency [8] | Potency [9] | outcome [10] | Potency [11] | Potency [12] | outcome [14] | max response [18] 7.06% | Potency [15] | Potency [19] | Potency [16] | Potency [17]

N=C(N)[Se]
inactive: Potency [1] | Potency [2] | outcome [3] | outcome [4] | Potency [5] | Potency [8] | Potency [9] | outcome [10] | Potency [11] | Potency [12] | Potency [13] | outcome [14] | Potency [15] | Potency [19] | Potency [16] | Potency [20] | Potency [17]

O=c1[nH]c2ccccc2n1C1CCNCC1
inactive: Potency [1] | Potency [2] | outcome [3] | outcome [4] | Potency [5] | Potency [8] | Potency [9] | outcome [10] | Potency [11] | Potency [12] | Potency [13] | outcome [14] | max response [18] 2.11% | Potency [15] | Potency [16] | Potency [20] | Potency [17]

O=CCCl
inactive: Potency [1] | Potency [2] | outcome [3] | outcome [4] | Potency [5] | Potency [8] | Potency [9] | outcome [10] | Potency [11] | Potency [12] | Potency [13] | outcome [14] | Potency [15] | Potency [16] | Potency [20] | Potency [17]

O=C1CC(=O)NC(=O)N1
inactive: Potency [1] | Potency [2] | outcome [3] | outcome [4] | Potency [5] | Potency [8] | Potency [9] | outcome [10] | Potency [11] | Potency [12] | outcome [14] | max response [18] 12.1% | Potency [15] | Potency [19] | Potency [16] | Potency [20] | Potency [17]

BrCc1ccc(Br)cc1
inactive: Potency [1] | Potency [2] | outcome [3] | outcome [4] | Potency [5] | Potency [8] | Potency [9] | outcome [10] | Potency [11] | Potency [12] | max response [18] 4.4% | Potency [15] | Potency [19] | Potency [16] | Potency [20] | Potency [17]

C=CC=O
inactive: Potency [1] | Potency [2] | outcome [3] | outcome [4] | Potency [5] | Potency [8] | outcome [10] | Potency [11] | Potency [12] | Potency [13] | outcome [14] | Potency [15] | Potency [19] | Potency [16] | Potency [20] | Potency [17]

NNCc1ccccc1
inactive: Potency [1] | Potency [2] | outcome [3] | outcome [4] | Potency [5] | Potency [8] | Potency [9] | outcome [10] | Potency [11] | Potency [12] | Potency [13] | outcome [14] | Potency [15] | Potency [19] | Potency [20] | Potency [17]

From PubChem BioAssay (Tox21)
